# The sample as a whole holds a higher share of hits than the screen did.
# KDM5B inh – KDM5B demethylase inhibition | 220,000 tested, 2.6% active | AID 1347165 | Q9UGL1 | Potency, µM (highest dose often 57.7 µM), hits mostly inhibitors | KDM5B demethylase, FDH-coupled NADH fluorescence (FDH is formaldehyde dehydrogenase); active = well fitted inhibition curve with a large enough effect; also: nearly all actives have a fitted effect of over 70% in size
#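 KDM5BΔAP (200 nM final) in 50 mM HEPES pH 7.5, 0.01% Tween-20 was preincubated 10 min at RT with compound over a concentration range. Substrate mix (H3K4me3 12.5 µM, α-KG 25 µM, Fe²⁺, ascorbate, NAD⁺, FDH) was added, and NADH fluorescence change over 30 min gave dose-response curves.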
# A number is an active result; - = inactive; + = active, no number.
SMILES,KDM5B inh
C=CCN1C[C@@]2(C(=O)O)CN(c3nccc4ccccc34)C[C@H]2C1=O,20µM
CCc1noc(-c2cccn3c(CNC(=O)CCc4ccc(OC)cc4)nnc23)n1,-
CCNc1nc(SC(C)C(=O)NC)nc2ccccc12 (configuration not stated),-
CN(Cc1ccccc1)C(=O)N1CCN(C(=O)c2cc(-c3cccc(Cl)c3)n[nH]2)CC1,-
COc1ccccc1NC(=O)c1cc(=O)c2cc(C)c(C)cc2o1,-
CC(=O)N1CCN(C(=O)c2cn(CCN)nn2)[C@H]2CS(=O)(=O)C[C@H]21,-
c1cc(-c2ccnc3nc(CCC4CCCC4)nn23)ccn1,28.2µM
COc1ccc(NC(=O)CCc2cc3cc(C)ccc3[nH]c2=O)c(OC)c1,-
O=C(Nc1ccc(N2CCOCC2)cc1)c1cnccn1,-
CC(C)(C)c1[nH]c2ccc(F)cc2c1C=O,-
O[C@H]1[C@H](NCc2ccncc2)[C@H]2CO[C@H](O2)[C@@H]1N1CCN(c2ccccc2)CC1,22µM
CCn1ncc(C(=O)N[C@@H]2CN(c3ccncn3)C[C@H]2CN(C)C)c1C,-
Cc1ccc2c(C(=O)NCc3ccc(Cl)nc3)cnn2c1,40µM
CCCN(CCC)c1ccc(NC(=O)c2ccccc2Cl)cc1C(=O)O,-
CC(NC(=O)/C(=C/c1cccc(Br)c1)NC(=O)c1ccco1)C(=O)O (configuration not stated),-
Cc1cc(F)ccc1Nc1ncncc1-c1nc(-c2ccccc2)no1,7.9µM
CC(C)CNc1oc(COc2ccc(F)cc2)nc1C#N,-
Cc1cc(C)cc(NC(=O)CSCc2cc(=O)c3ccccc3[nH]2)c1,-
CCn1ncc(CN2C[C@@H](CO)[C@H](c3ccncc3)C2)c1C,-
OC[C@@H]1CN(Cc2cccc3[nH]ccc23)C[C@H]1c1ccncc1,25µM
COc1ccc(C(=O)N2C[C@@H](Oc3cccnc3)C[C@H]2C(N)=O)c(OC)n1,-
O=C(CSc1ncc(-c2ccccc2)o1)Nc1ccc(Cl)cc1,-
CCN1CCc2c(sc(NC(=O)Nc3ccc(Cl)cc3)c2C(N)=O)C1,-
O=C(Cc1ccc(Cl)cc1)NC1C2CC3CC(C2)CC1C3 (configuration not stated),-
COc1ccc(-c2ccc(C(=O)N3Cc4[nH]cnc4CC3C(=O)O)o2)cc1 (configuration not stated),28.2µM
SMILES,KDM5B inh
CC(C)c1ccc(S(=O)(=O)c2nnn3c2nc(NCc2ccc(F)cc2)c2ccccc23)cc1,-
CCC(C(=O)N1CCC2(CC1)C(=O)N(CC(=O)NCC(C)C)CN2c1ccccc1)c1ccccc1 (configuration not stated),-
O=C(O)CCC(=O)N1Cc2ccccc2CC2(CCCCN2CCc2ccccc2)C1 (configuration not stated),+
O=C(NC1C[C@H]2CC[C@@H](C1)N2C(=O)COc1ccc(Cl)cc1)c1ccncc1 (some centres not stated),-
CCCC(NC(N)=O)C(=O)N1CCN(S(=O)(=O)c2ccc(OC)cc2)CC1 (configuration not stated),-
CCCOc1ccc(-c2nonc2NC(=O)c2cc(OC)c(OC)c(OC)c2)cc1OCCC,-
COc1cccc(CNS(=O)(=O)c2ccc3c(c2)OCC(C(=O)N2CCCCC2)O3)c1 (configuration not stated),-
CC(NC(=O)c1ccc(CS(C)(=O)=O)cc1)c1ccccc1 (configuration not stated),-
CN(C)C(=O)C(Sc1nnc(-c2ccncc2)n1-c1ccc(Cl)cc1)c1ccccc1 (configuration not stated),-
CC(CCc1ccccc1)NC(=O)NCc1ccncc1 (configuration not stated),-
COc1cccc(CC(=O)N[C@@H](Cc2ccccc2)C(=O)N2CCCOCCNC(=O)CC2)c1,-
O=C(Nc1cccc(F)c1)C1(CCO)CC12CCOCC2 (configuration not stated),-
Cc1ccc(CN2CC3(Cc4ccccc4C(=O)N3)C2)cc1,-
CCOC(=O)c1cnn(-c2ncnc3sc4c(c23)CCC(C)C4)c1N (configuration not stated),-
COCCN1C(=O)c2cccn2CC1CNC(=O)Cc1ccccc1 (configuration not stated),-
COc1ccc(C(=O)NCCn2ccn3nc(-c4ccc(F)cc4)cc3c2=O)cn1,25µM
C#CCN1C(=O)S/C(=C/c2cn(C(C)C)c3ccccc23)C1=O,-
Cc1ccsc1C(=O)N1CCc2nnc([C@@H]3C[C@@H](O)CN3C)n2CC1,-
Cc1nc2ccc(C(=O)OC(C)C(=O)NC3CCCCCC3)cc2nc1C (configuration not stated),-
CCN(CC)C(=O)[C@@H]1CCCN1[C@H](Cc1ccccc1)C(=O)NC,-
COc1ccccc1C(=O)N1CCc2cn(C)c3cccc(c23)C1,-
CC(O)c1cc2n(n1)CCCN(C(=O)c1ccc(-c3nnn(C)n3)cc1)C2 (configuration not stated),-
CCOC(=O)COc1ccc2c(=O)c(Oc3ccccc3OCC)coc2c1,-
CC(C)CC1NC(=O)N(Cc2coc(-c3ccccc3)n2)C1=O (configuration not stated),-
O=C1OC2OCCCC2C1Nc1ccc(I)cc1 (configuration not stated),-
SMILES,KDM5B inh
CC(=O)c1c(C)[nH]c(C(=O)OC(C)C(=O)c2ccc(F)c(F)c2)c1C (configuration not stated),-
CCC(CC)C(=O)Nc1ccc(OC)c2ncccc12,-
CC(C)(C)c1ccc(C(=O)Nc2ccc(NC(=O)CCC(=O)O)cc2O)cc1,-
Cc1noc(-c2cccn3c(CNC(=O)c4cccc(Cl)c4)nnc23)n1,14.1µM
Cc1ccc2c(C(=O)NCc3ccc(C(F)(F)F)cc3)cc(NC(=O)C(C)C)cc2n1,16µM
COCCNC(=O)c1cc(C2CC2)nc2c1c(C1CCCN1)nn2C (configuration not stated),79µM
